Source: PubChem
Shown is part of a subset that was picked to be rich in hits.
CHX counter = Cycloheximide Counterscreen for Small Molecule Inhibitors of Shiga Toxin; 12% of 300,000 active; max response, %; cell reporter, cycloheximide protein synthesis inhibition counterscreen; in the data active = max response mostly above about 13%, no sharp cut-off; inactive = mostly below about 14%; also: read at 38.3 µM for the half of the compounds with a filed dose; 0% is about no effect
TbPYK inhibitor = qHTS of Trypanosoma Brucei Inhibitors; TbPYK enzyme, Kinase-Glo Plus ATP luminescence, 45 min; Potency, µM (doses to about 76.8 µM), for the others: top-dose activity, negative = inhibition, hits mostly inhibitors; pyruvate kinase (Trypanosoma brucei), Q57TT1; 0.12% of 410,000 active; also: potency is read from the fitted curve at half-maximal effect; % is scaled to controls: 0 for no effect and ±100 for the full control effect; nearly all actives have a fitted effect of over 50% in size
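Glycolytic pyruvate kinase of T. brucei was incubated with substrate, test compound and 130 uM ADP for 45 minutes at room temperature. Luminescent Kinase-Glo Plus signal was measured after 10 minutes.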
Shiga toxin inh = A qHTS for Small Molecule Inhibitors of Shiga Toxin; inhibition, % at 38.7 µM; 9.2% of 290,000 active; Vero cells, Shiga toxin protein synthesis inhibition reporter; in the data active = inhibition mostly above about 28%, no sharp cut-off; inactive = mostly below about 43%; also: 0% is about no effect
LmPK inh = qHTS Assay for Inhibitors of Leishmania Mexicana Pyruvate Kinase (LmPK). Q27686. purified LmPK, Kinase-Glo ATP luminescence, 1 h. Potency, µM (doses to about 57.5 µM), without a hit: at the top dose activity change, negative = inhibition, actives largely listed as inhibitors. 0.37% of 290,000 active. AID 1721, 2009; also: potency is read from the fitted curve at half-maximal effect; % is scaled to controls: 0 for no effect and ±100 for the full control effect
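Pyruvate kinase activity monitored as ATP production (luciferase luminescence). Conditions: 0.1 nM enzyme, 0.5 mM PEP, 0.1 mM ADP, 1 h, RT; normalized against uninhibited and no-enzyme wells.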
FBPA Giardia inh = qHTS Assay for Inhibitors of Fructose-1,6-bisphosphate Aldolase from Giardia Lamblia. A8B2U2. purified Giardia FBPA. Potency, µM (doses to about 59.6 µM), for inactives: at the highest dose activity, negative = inhibition, usual class: inhibitors. 0.71% of 290,000 active. AID 2451, 2010; also: potency is read from the fitted curve at half-maximal effect; % is scaled to controls: 0 for no effect and ±100 for the full control effect; nearly all actives have a fitted effect of over 55% in size
Target sequence (A8B2U2 whole entry, looked up): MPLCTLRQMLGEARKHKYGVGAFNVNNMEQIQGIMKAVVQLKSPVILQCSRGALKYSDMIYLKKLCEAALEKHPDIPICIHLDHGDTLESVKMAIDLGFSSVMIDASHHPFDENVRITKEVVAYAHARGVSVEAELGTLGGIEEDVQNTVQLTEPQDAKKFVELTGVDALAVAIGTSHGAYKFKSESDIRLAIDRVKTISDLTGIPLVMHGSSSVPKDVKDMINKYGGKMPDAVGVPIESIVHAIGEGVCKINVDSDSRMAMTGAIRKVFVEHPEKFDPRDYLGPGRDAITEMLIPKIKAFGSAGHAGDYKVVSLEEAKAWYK
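40 nM FBPA preincubated 10 min at RT with compound (up to 57.5 uM final), then substrate plus GAPDH/TPI/NAD/arsenate coupling and diaphorase/resazurin added. Fluorescence read after 20 min at RT, 525/598 nm.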
Sm TGR inh = qHTS Assay for the Inhibitors of Schistosoma Mansoni Peroxiredoxins; Schistosoma mansoni thioredoxin glutathione reductase (TGR), Q962Y6; purified TGR, DTNB reduction, TNB absorbance 405 nm; Potency, µM (series often up to 114 µM), without a hit: at the highest dose activity change, negative = inhibition, most hits filed as inhibitors; 3% of 360,000 active; AID 485364, 2010; also: potency is read from the fitted curve at half-maximal effect; % is scaled to controls: 0 for no effect and ±100 for the full control effect; nearly all actives have a fitted effect of over 60% in size
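Kinetic colorimetric format: TGR-catalysed, NADPH-driven DTNB reduction monitored via TNB absorbance. Enzyme dispensed at 20 nM; compound exposure 15 min at room temperature before reaction start.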
Active calls of the source: *; ? = inconclusive; . = no result given; ! = not active in a repeat; [ ] = dose if it differs, or a comment. Unless noted, calls follow the shape of the dose curve; as a rule, active = well fitted curve in the direction sought with a large enough effect; inconclusive = small, poorly fitted or top-dose-only effect, or another doubt; inactive = no such curve, though single readings can be large; an effect the other way counts as inactive or inconclusive.

SMILES	CHX counter	TbPYK inhibitor	Shiga toxin inh	LmPK inh	FBPA Giardia inh	Sm TGR inh
Nc1nnnn1/N=C\c1ccc(Cl)c([N+](=O)[O-])c1	-2.1	-3.5%	-11.2	-3.2%	0.8%	-3.7%
COc1cccc2c1cc1c(=O)n(CC(=O)N3CCN(c4cccc(C(F)(F)F)c4)CC3)nc(C)n12	.	1.3%	.	.	.	0.4%
O=c1[nH]c2ccccc2c2oc(CCl)nc12	-1.4	-3.0%	16.9	6.1%	?	6.31µM*
COC(=O)c1cccc(NC(=O)c2cnccn2)c1	-0.6	0.5%	-3.4	-5.8%	-2.3%	0.5%
CSc1ccccc1NC(=O)C1=CC(c2cccs2)=NS(=O)(=O)N1C	4.2	-14.3%	15.3*	12.1%	-9.8%	?
CC(=O)c1cccc(NC(=O)CSCc2ccccc2)c1	39.3*	-2.2%	71.3*	3.0%	3.5%	-29.8%
CCOC(=O)C1(Cc2ccc(OC)cc2)CCN(C(=O)c2cc3ccccc3[nH]2)CC1	53.9*	0.5%	118.3*	-7.9%[11.5 µM]	-0.1%	4.4%
COc1ccc(-n2nc3cc(C)c(NC(=S)NC(=O)c4ccccc4C)cc3n2)cc1	30.3*	1.3%	111.8*	3.0%	5.7%	6.5%
CCOc1ccc(-c2cnc3n2CCCCC3)cc1	8.6*	0.8%	14.9	-5.7%	-9.7%	?
CC(O)CN1CC(O)=C(c2nc3ccccc3s2)C1=N (stereo not drawn)	17.4*	-9.4%	21.4	8.6%	1.7%	5.0%
Cc1nnc(SCC(=O)NC(=O)Nc2ccc3c(c2)OCCO3)n1N	39.1*	0.8%	50.4*	-2.5%	-1.2%	-3.2%
CCC(=O)NCCC(c1ccco1)c1ccccc1OC (stereo not drawn)	13.0	0.5%	-3.0	-0.9%	-14.9%	25.1µM*
CC(C)c1ccc(NC(=O)NC2(C(=O)NCc3cccnc3)CCCCC2)cc1	-2.3	2.9%	19.6	0.9%	-2.8%	-18.7%
O=c1[nH]c(-c2ccccn2)nc2ccccc12	44.4*	2.1%	105.2	-20.2%	20.6%	5.6%
N#CCSc1ncccc1-c1nc2ccccc2[nH]1	16.7	3.7%	29.9*	-0.4%	-2.5%	2.5%
CCOC(=O)c1ccc(NC(=S)NNC(C)(C)C)cc1	61.4*	-22.2%	83.8*	3.0%	4.0%	?
COc1ccc(Cl)cc1C(=O)Nc1ccc(NC(C)=O)cc1	3.2	-5.0%	-1.8	2.6%	5.1%	3.1%
CC(=O)Nc1ccn(C2CC3OCC(NC(=O)C(Cc4ccccc4)NC(=O)OC(C)(C)C)C3O2)c(=O)n1 (stereo not drawn)	15.3	.	-4.6	.	7.8%	.
Cc1cccc(NC(=O)c2cc3ccccc3o2)c1	50.0*	-10.0%	94.6*	14.1µM*	?	-2.9%
CSCC[C@H](NC(=O)[C@H](CC(C)C)NC(=O)[C@@H]1CCCN1C(=O)[C@H](Cc1ccccc1)NC(=O)[C@H](Cc1ccccc1)NC(=O)[C@H](CCC(N)=O)NC(=O)[C@H](CCC(N)=O)NC(=O)[C@@H]1CCCN1C(=O)[C@H](CCCCN)NC(=O)[C@@H]1CCCN1C(=O)[C@@H](N)CCCN=C(N)N)C(N)=O	0.4	.	2.2	.	4.0%	.
CCOC(=O)CSc1nc2cc(C)ccc2cc1C#N	40.5*	-6.7%	100.0*	3.1%	-3.5%	11.4%
Cc1ccc(C(=O)N2CCc3ccccc32)cc1	30.9*	3.3%	89.7*	-2.6%	0.7%	-7.0%
COc1ccc(C2Nc3ccccc3NC3=C2C(=O)CC(C)(C)C3)cc1 (stereo not drawn)	48.0*	30.3%	84.4*	2.2%	-1.0%	-12.9%
COn1c(-c2ccccc2)nc2ncccc21	4.3	-0.8%	-4.7	-7.3%	-1.5%	-4.6%
CCOC(=O)c1sc(=NC(=O)COc2ccc(Cl)cc2)n(C)c1C	-1.1	-6.7%	11.0	-5.3%	4.0%	-25.3%
SMILES	CHX counter	TbPYK inhibitor	Shiga toxin inh	LmPK inh	FBPA Giardia inh	Sm TGR inh
Cc1ccc(S(=O)(=O)Oc2cc(N)c3c(n2)CCC3)cc1	-2.2	-13.0%	4.8	-1.7%	-3.1%	-22.0%
CCSc1nnc(-c2cccs2)o1	28.4*	1.3%	27.7	-0.8%	1.5%	0.1%
Cc1ccc(C)c(S(=O)(=O)N2CCCOC2CNC(=O)C(=O)NCCC2=CCCCC2)c1 (stereo not drawn)	-2.4	-8.9%	16.7	2.6%	0.0%	-1.5%
COc1ccc(Cl)cc1NC(=O)Cn1c2ncccc2c(=O)n1-c1ccc(C)c(C)c1	.	-4.2%	.	.	.	-3.0%
Cc1ccc2cccc(OCC(=O)NCc3ccco3)c2n1	16.5	0.4%	9.9	2.3%	-6.1%	44.7µM*
O=C(CC1OC(=O)c2ccccc21)Nc1cccc(S(=O)(=O)N2CCCCCC2)c1 (stereo not drawn)	-0.2	-6.1%	-7.6	0.3%	.	-21.7%
O=C(/C=C/c1ccco1)N(Cc1cccc(Br)c1)C1CCS(=O)(=O)C1 (stereo not drawn)	-1.6	-22.1%	15.6	1.9%	0.0%	3.16µM*
COc1ccc(-c2cc(=O)c3cc(OC)ccc3o2)cc1	55.2	1.3%	66.0*	-17.5%	2.1%	11.2%
CC1(C)Cc2nc3sc4c(=O)n(CC(=O)NCc5ccccc5)cnc4c3cc2CO1	4.8	1.2%	15.4	0.7%	1.8%	1.1%
COCCN(C)C(=O)CCc1nnc(Cc2ccc(-c3ccccc3)cc2)o1	9.9	2.3%	-14.5	-5.9%	4.2%	9.8%
COc1cc(/C=C/C2=NNC(=O)CC2)cc(OC)c1OC	-1.1	0.4%	12.5	0.1%	3.9%	-19.4%
CC(C)(C)C(=O)NC(=S)Nc1ccccc1F	26.4*	-7.7%	40.3	-5.5%	0.6%	-39.1%
CCc1ccc(OCC(=O)NCc2ccco2)c(Br)c1	40.2*	-3.3%	106.5*	-0.7%	3.7%	?
COc1ccc(C(=O)Nc2nc3c(s2)CCc2cc(OC)ccc2-3)cc1	.	-12.2%	.	.	.	-4.5%
Cc1nn(-c2ccc3nnc(C)n3n2)c(C)c1CCC(=O)Nc1ccc(OC(F)(F)F)cc1	.	-2.6%	.	.	.	2.4%
CN(C(=O)CSc1nc(C2CCCC2)nc2c1c(=O)n(C)c(=O)n2C)c1ccccc1	.	1.4%	.	.	.	3.8%
Cc1cc(C)cc(Oc2coc3cc(OC(=O)c4cccs4)ccc3c2=O)c1	6.4	1.9%	11.3	-1.2%	0.6%	-19.7%
Cc1ccc(S(=O)(=O)Nc2cc(Br)cc3cccnc23)cc1	14.2	.	-11.4	.	.	.
CN(C)S(=O)(=O)c1cccc(C(=O)NC2CCSc3ccccc32)c1 (stereo not drawn)	-1.2	4.8%	-12.3	-6.1%	.	-4.7%
C=CCN1CCN(C(=O)c2cc3c(s2)CCC(CC)C3)CC1 (stereo not drawn)	36.5*	0.5%	50.3*	-5.4%	7.8%	-0.4%
COc1ccc(S(=O)(=O)NCCc2csc(-c3cccc(F)c3)n2)cc1OC	.	-1.5%	.	.	.	-1.8%
O=C(Oc1cccc(/C=N/Nc2nc(Nc3ccccc3)nc(N3CCOCC3)n2)c1)c1ccco1	13.3*	-2.7%	22.5*	1.6%	-0.8%	1.3%
COc1ccc(Cn2ncc3c4sc(C)cc4n(C)c3c2=O)cc1F	4.0	.	14.3	.	.	.
CCCNC(=O)OC[C@@H]1O[C@H](CCO/N=C2\c3cc(OC)ccc3O[C@H](c3cccc(OC)c3)[C@H]2O)C=C[C@@H]1Oc1ccc(OC)cc1	.	.	.	.	0.9%[12.9 µM]	.
